# Data: PubChem BioAssay (NCATS)
# Inconclusive results are not listed. Where a call stands in place of a potency, no number is given. Unmarked numbers belong to inactive results. Calls of active or inactive are those of the source. Unless noted, calls follow the shape of the dose curve; as a rule, active = well fitted curve in the direction sought with a large enough effect; inconclusive = small, poorly fitted or top-dose-only effect, or another doubt; inactive = no such curve, though single readings can be large; an effect the other way counts as inactive or inconclusive.
# Key:
# [1] = target: Aldehyde dehydrogenase, mitochondrial (Homo sapiens) (UniProt P05091); test: qHTS for Inhibitors of the Aldehyde Dehydrogenase Family (ALDH2) Confirmatory screens (AID 2061303; active = well fitted inhibition curve with a large enough effect; title and protocol of this record describe different tests; also: nearly all actives have a fitted effect of over 45% in size; also: potency is read from the fitted curve at half-maximal effect)
# [2] = qHTS for Inhibitors of the Aldehyde Dehydrogenase Family (ALDH1A2, ALDH1A3, ALDH2, ALDH3A1) (AID 2061307); also: nearly all actives have a fitted effect of over 50% in size; as to potency: test system not described further here; potency is read from the fitted curve at half-maximal effect
# [3] = target: Aldehyde dehydrogenase, mitochondrial (Homo sapiens) (UniProt P05091); test: qHTS for Inhibitors of the Aldehyde Dehydrogenase Family (ALDH2) Primary screen (AID 2061308); also: nearly all actives have a fitted effect of over 55% in size; also: potency is read from the fitted curve at half-maximal effect
# [4] = target: Retinaldehyde dehydrogenase 3 (Homo sapiens) (UniProt P47895); test: qHTS for Inhibitors of the Aldehyde Dehydrogenase Family (ALDH1A3) Confirmatory screens (AID 2061311); also: nearly all actives have a fitted effect of over 60% in size; also: potency is read from the fitted curve at half-maximal effect
# [5] = target: Retinal dehydrogenase 2 (Homo sapiens) (UniProt O94788); test: qHTS for Inhibitors of the Aldehyde Dehydrogenase Family (ALDH1A2) Confirmation screens (AID 2061314); also: nearly all actives have a fitted effect of over 65% in size; also: potency is read from the fitted curve at half-maximal effect
# [6] = target: Retinaldehyde dehydrogenase 3 (Homo sapiens) (UniProt P47895); test: qHTS for Inhibitors of the Aldehyde Dehydrogenase Family (ALDH1A3) Primary screen (AID 2061315)
# [7] = target: Aldehyde dehydrogenase 1A1 (Homo sapiens) (UniProt P00352); test: qHTS for Inhibitors of the Aldehyde Dehydrogenase Family (ALDH1A1) Confirmatory screens (AID 2061316); also: nearly all actives have a fitted effect of over 65% in size; also: potency is read from the fitted curve at half-maximal effect
# [8] = BET inhibitor-based combinations targeting novel dependencies in MECOM-rearranged (r) AML: SET-2 cell line (AID 2202231); conditions: SET-2 AML cells viability, CellTiter-Glo luminescence, 48 h; viability: active compounds read low, series mostly up to about 46 µM; also: nearly all actives have a fitted effect of over 35% in size
# In short: (§1)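 Each compound was tested at eleven concentrations on cells seeded at 500/well. After two days' incubation, ATP-based luminescence reported viability; responses relative to DMSO and blank wells yielded AUC and cell-line-centred Z-AUC.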
# [9] = BET inhibitor-based combinations targeting novel dependencies in MECOM-rearranged (r) AML: OCI-AML3 cell line (AID 2202232); conditions: Potency: OCI-AML3 viability; also: series mostly up to about 46 µM; nearly all actives have a fitted effect of over 35% in size
# In short: as §1
# [10] = BET inhibitor-based combinations targeting novel dependencies in MECOM-rearranged (r) AML: UCSD-AML1 cell line (AID 2202235); also: series mostly up to about 46 µM; nearly all actives have a fitted effect of over 40% in size
# In short: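 First, 500 cells per well were seeded; next, drugs were pinned as 11-point doses; then plates sat 48 hr in the incubator; finally CellTiter-Glo was added and luminescence read, with AUC and Z-AUC computed.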
# [11] = BET inhibitor-based combinations targeting novel dependencies in MECOM-rearranged (r) AML: AML-191 cell line (AID 2202236; also: nearly all actives have a fitted effect of over 35% in size)
# In short: as §1
# [12] = BET inhibitor-based combinations targeting novel dependencies in MECOM-rearranged (r) AML: AML-194 cell line (AID 2202237; also: nearly all actives have a fitted effect of over 40% in size)
# In short: as §1
SMILES,Potency [1],Potency [2],Potency [3],Potency [4],Potency [5],Potency [6],Potency [7],viability [8] [%],Potency [9],Potency [10],Potency [11],Potency [12]
Cc1ccc(-c2cc(C(=O)N3CCCCC3)c3ccccc3n2)cc1C,inactive,inactive,inactive,inactive,inactive,inactive,inactive,–,–,–,–,–
O=C1c2ccccc2NC(c2ccc(-c3ccc(Br)cc3)o2)N1O (centres undefined),0.891 µM (active),11.3 µM (active),1 µM (active),12.7 µM (active),12.7 µM (active),inactive,–,–,–,–,–,–
Nc1ccc(S(=O)(=O)N2CCN(S(=O)(=O)c3c(F)cccc3F)CC2)cc1,inactive,inactive,inactive,inactive,inactive,inactive,–,–,–,–,–,–
COc1ccc(CN2C(=O)c3ccccc3NC2c2ccc(OC)c(COc3ccc(NC(C)=O)cc3)c2)cc1 (centres undefined),17.8 µM (active),7.94 µM (active),inactive,2.24 µM (active),6.34 µM (active),inactive,–,–,–,–,–,–
FC(F)(F)c1cc(N2CCN(C(=S)Nc3cc(Cl)ccn3)CC2)cc(C(F)(F)F)c1,inactive,inactive,inactive,inactive,inactive,inactive,22.5 µM (active),–,–,–,–,–
O=C(Nc1ccccc1)OCc1c(-c2ccccc2)no[n+]1[O-],inactive,11.3 µM (active),inactive,inactive,inactive,inactive,–,–,–,–,–,–
CC(=O)Nc1sc2c(c1-c1cc3ccccc3[nH]1)CCNC2,inactive,inactive,inactive,inactive,28.3 µM (active),inactive,–,–,–,–,–,–
N#Cc1nc(NCCO)nc(Nc2ccccc2)n1,inactive,inactive,inactive,inactive,inactive,inactive,inactive,–,–,–,–,–
N#Cc1ccc(-c2cnc3[nH]cc(NC(=O)c4cccnc4)c3c2)cc1,3.57 µM (active),1.59 µM (active),inactive,3.16 µM (active),2.83 µM (active),inactive,12.7 µM (active),–,–,–,–,–
CCOc1ccccc1-c1nnc2n1N=C(c1ccc(OC)cc1)CS2,inactive,7.94 µM (active),inactive,inactive,inactive,inactive,17.9 µM (active),–,–,–,–,–
O=C(O)c1cccc(-c2noc(-c3cccc(C(F)(F)F)c3)n2)c1,inactive,0.956 µM (active),inactive,0.504 µM (active),inactive,–,inactive,–,–,–,–,–
O=[N+]([O-])c1ccc(S(=O)(=O)c2ccc(Cl)cc2)nc1,0.504 µM (active),2.82 µM (active),0.251 µM (active),28.2 µM (active),3.16 µM (active),–,0.283 µM (active),–,–,–,–,–
COc1ccc(C2=Nn3c(nnc3-c3cccc(OC)c3)SC2)cc1,inactive,12.7 µM (active),inactive,inactive,inactive,inactive,inactive,–,–,–,–,–
CC(=O)NCCC(=O)N[C@@H](CCC(N)=O)C(=O)N[C@@H](CO)C(=O)N[C@@H](CCC(N)=O)C(=O)N[C@@H](CCC(N)=O)C(=O)N[C@H](C(=O)N[C@@H](Cc1ccccc1)C(=O)N[C@]1(C)CCCCCCC=CCCC[C@@](C)(C(=O)N[C@@H](CCC(N)=O)C(=O)N[C@@H](CC(N)=O)C(N)=O)NC(=O)[C@H](CC(C)C)NC(=O)[C@H](CC(C)C)NC(=O)[C@@H](CCCNC(=N)N)NC(=O)[C@H](Cc2c[nH]c3ccccc23)NC(=O)[C@H](CC(C)C)NC(=O)[C@H](CC(N)=O)NC1=O)[C@H](C)O,inactive,inactive,inactive,inactive,inactive,inactive,inactive,109,inactive,inactive,inactive,inactive
CC(=O)Nc1ccc(S(=O)(=O)N2CCN(S(=O)(=O)c3ccc4c(c3)OCCO4)CC2)cc1,inactive,inactive,inactive,inactive,inactive,inactive,inactive,–,–,–,–,–
Oc1ccc(Oc2ccccc2F)c2cccnc12,4.49 µM (active),17 µM (active),inactive,2.01 µM (active),2.01 µM (active),–,5.04 µM (active),–,–,–,–,–
O=C(CSc1nnc(-c2cccc(S(=O)(=O)N3CCCC3)c2)n1-c1ccccc1)Nc1ccc(F)cc1,inactive,inactive,inactive,inactive,inactive,inactive,inactive,–,–,–,–,–
N#Cc1ccc(-c2ccc(CNc3ccc(N4CCCCC4)cc3)o2)cc1,0.0712 µM (active),0.712 µM (active),inactive,11.3 µM (active),2.25 µM (active),–,8.96 µM (active),–,–,–,–,–
CCOC(=O)c1ccc(O)c2ncc(-c3ccc(C(=N)N)cc3)cc12,inactive,inactive,inactive,10.1 µM (active),inactive,–,inactive,–,–,–,–,–
Oc1ccc(CC2NCCc3cc(O)c(O)cc32)cc1 (centres undefined),inactive,inactive,inactive,inactive,inactive,–,inactive,–,–,–,–,–
O=C1Nc2ccccc2/C1=C\c1cc(F)c(O)c(F)c1,inactive,inactive,1.12 µM (active),3.16 µM (active),5.62 µM (active),–,8.96 µM (active),–,–,–,–,–
O=C(NN1CCCC1)NS(=O)(=O)c1ccc(Cl)cc1,inactive,inactive,inactive,inactive,inactive,–,inactive,–,–,–,–,–
OCc1cccc(-c2noc(-c3ccccc3F)n2)c1,inactive,10.7 µM (active),inactive,5.65 µM (active),inactive,–,inactive,–,–,–,–,–
C=CCNc1oc(-c2cccs2)nc1C#N,inactive,inactive,inactive,inactive,inactive,inactive,inactive,–,–,–,–,–
